What was measured:
Experiment in all cases: DAPPL (digital affinity profiling via proximity ligation, sequencing); 10 mM Tris-HCl pH 7.5, 50 mM NaCl, 1 mM DTT, 4% glycerol, room temperature, 30 min; GST-TFs on glutathione beads, 16-mer random dsDNA library, 0.1% formaldehyde crosslink after washing; high values mean tight binding
Settings in all cases: protein: recombinant; tags: N-terminal GST; dsDNA, one strand shown
FLI1 = target: T1, FLI1 (Homo sapiens, UniProt Q01543 1-452)
T1 sequence: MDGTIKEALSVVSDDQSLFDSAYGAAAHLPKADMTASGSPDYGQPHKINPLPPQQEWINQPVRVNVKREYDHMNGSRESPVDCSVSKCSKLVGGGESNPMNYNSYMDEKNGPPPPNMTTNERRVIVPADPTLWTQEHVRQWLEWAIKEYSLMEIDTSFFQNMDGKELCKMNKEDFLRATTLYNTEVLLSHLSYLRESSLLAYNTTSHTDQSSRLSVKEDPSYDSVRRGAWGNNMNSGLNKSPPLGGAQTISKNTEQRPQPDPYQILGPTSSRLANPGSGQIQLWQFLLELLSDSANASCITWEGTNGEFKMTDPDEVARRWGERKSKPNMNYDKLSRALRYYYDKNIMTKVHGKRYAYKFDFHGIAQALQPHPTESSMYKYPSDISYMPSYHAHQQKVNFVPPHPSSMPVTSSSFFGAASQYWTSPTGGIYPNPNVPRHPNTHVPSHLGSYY
Outline: (§1)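 After expression in yeast as GST fusions, human transcription factors were bound to glutathione beads, DNA-barcoded and mixed with a tag-only sample. The pools were incubated with 200 nmole of a 16-mer random double-stranded DNA library in Tris/NaCl/DTT/glycerol buffer (30 min, room temperature), washed and crosslinked with 0.1% formaldehyde. Proximity ligation with BsaI/T4 ligase ran for 1 h at 37 °C, before PCR amplification and sequencing on an Illumina NextSeq500. Binding signal is a hexamer's read frequency for a factor divided by its frequency for the tag-only sample.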

ELK1 = target: T2, ELK1 (Homo sapiens, UniProt P19419 1-428)
T2 sequence: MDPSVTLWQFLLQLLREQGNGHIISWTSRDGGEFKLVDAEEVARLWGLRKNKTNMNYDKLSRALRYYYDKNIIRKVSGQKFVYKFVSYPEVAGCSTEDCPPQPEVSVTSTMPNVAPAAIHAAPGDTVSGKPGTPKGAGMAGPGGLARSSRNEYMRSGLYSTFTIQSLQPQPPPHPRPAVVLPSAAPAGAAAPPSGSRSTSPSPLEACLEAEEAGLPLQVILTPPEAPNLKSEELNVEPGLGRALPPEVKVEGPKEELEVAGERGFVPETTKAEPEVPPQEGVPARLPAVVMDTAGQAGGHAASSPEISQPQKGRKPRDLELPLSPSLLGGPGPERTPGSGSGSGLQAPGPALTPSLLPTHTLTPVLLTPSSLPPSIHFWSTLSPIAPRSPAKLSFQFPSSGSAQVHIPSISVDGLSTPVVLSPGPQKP
Outline: as §1

GABPA = target: T3, GABPA (Homo sapiens, UniProt Q06546 1-454)
T3 sequence: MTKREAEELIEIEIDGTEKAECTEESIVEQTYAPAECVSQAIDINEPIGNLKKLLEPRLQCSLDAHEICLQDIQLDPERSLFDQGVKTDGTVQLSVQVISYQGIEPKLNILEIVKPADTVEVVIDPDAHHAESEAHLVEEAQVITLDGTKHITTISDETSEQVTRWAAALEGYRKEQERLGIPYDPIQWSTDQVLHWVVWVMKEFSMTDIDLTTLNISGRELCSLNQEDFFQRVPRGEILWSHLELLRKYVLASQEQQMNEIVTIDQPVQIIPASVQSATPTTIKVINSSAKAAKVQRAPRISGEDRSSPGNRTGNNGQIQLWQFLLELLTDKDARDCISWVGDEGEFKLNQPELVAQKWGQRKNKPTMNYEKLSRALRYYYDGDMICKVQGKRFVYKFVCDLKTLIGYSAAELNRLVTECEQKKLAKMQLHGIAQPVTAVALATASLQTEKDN
Outline: as §1

ERG = target: T4, ERG (Homo sapiens, UniProt P11308 1-479)
T4 sequence: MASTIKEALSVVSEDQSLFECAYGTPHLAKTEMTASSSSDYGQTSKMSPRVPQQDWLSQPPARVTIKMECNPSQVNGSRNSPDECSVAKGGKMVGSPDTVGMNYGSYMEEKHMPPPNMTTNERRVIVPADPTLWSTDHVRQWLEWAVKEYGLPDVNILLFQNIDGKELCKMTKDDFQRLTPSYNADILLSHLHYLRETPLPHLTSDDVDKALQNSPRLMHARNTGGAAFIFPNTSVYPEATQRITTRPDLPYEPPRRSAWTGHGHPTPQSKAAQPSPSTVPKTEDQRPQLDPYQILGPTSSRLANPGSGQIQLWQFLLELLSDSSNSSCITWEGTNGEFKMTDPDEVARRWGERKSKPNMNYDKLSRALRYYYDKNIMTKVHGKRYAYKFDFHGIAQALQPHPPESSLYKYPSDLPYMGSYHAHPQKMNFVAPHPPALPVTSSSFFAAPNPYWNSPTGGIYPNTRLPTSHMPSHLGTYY
Outline: as §1

ELF1 = ELF1 (Homo sapiens, UniProt P32519 1-619)
Sequence of ELF1 (P32519 whole entry): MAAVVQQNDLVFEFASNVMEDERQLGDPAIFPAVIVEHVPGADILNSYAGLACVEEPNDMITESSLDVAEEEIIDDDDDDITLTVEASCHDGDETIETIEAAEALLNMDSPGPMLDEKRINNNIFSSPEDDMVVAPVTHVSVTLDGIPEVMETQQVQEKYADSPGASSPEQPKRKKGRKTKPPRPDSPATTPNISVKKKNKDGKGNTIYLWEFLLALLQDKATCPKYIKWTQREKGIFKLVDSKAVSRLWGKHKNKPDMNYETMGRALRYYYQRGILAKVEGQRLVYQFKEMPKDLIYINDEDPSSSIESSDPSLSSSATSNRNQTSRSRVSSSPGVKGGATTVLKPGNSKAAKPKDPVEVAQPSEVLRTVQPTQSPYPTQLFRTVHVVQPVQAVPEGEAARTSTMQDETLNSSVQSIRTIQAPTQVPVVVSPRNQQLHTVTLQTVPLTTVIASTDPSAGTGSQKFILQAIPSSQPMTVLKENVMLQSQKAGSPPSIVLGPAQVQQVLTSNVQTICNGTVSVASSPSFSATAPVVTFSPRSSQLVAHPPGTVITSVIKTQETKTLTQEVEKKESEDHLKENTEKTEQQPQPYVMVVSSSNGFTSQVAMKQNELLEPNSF
Outline: as §1

EHF = target: T5, EHF (Homo sapiens, UniProt Q9NZC4 1-300)
T5 sequence: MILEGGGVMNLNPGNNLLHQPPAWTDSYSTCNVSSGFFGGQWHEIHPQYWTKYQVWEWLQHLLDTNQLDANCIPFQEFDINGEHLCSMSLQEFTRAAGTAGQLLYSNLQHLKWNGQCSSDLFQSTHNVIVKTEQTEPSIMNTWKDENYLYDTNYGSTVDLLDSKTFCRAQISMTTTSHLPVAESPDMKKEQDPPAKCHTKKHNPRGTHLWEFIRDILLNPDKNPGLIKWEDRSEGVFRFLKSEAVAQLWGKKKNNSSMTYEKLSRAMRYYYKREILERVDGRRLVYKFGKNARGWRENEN
Outline: as §1

SPI1 = SPI1 (Homo sapiens, UniProt P17947 1-270)
Outline: as §1

SPIB = SPIB (Homo sapiens, UniProt Q01892 1-262)
Sequence of SPIB (Q01892 whole entry): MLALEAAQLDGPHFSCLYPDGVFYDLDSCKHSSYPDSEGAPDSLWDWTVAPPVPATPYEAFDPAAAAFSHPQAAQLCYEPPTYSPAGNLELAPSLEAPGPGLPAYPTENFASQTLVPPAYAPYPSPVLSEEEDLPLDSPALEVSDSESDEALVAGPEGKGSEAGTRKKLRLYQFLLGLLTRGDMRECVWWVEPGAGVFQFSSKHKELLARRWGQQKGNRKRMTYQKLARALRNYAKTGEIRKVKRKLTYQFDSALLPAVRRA
Outline: as §1

FEV = target: T6, FEV (Homo sapiens, UniProt Q99581 1-238)
T6 sequence: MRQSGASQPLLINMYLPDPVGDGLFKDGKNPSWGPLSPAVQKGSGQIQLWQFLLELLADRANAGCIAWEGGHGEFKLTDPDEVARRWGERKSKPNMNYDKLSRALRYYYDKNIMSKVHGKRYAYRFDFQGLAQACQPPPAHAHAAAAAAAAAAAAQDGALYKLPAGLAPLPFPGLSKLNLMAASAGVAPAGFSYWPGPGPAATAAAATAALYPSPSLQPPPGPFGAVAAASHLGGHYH
Outline: as §1

ETV5 = ETV5 (Homo sapiens, UniProt P41161 1-510)
Sequence of ETV5 (P41161 whole entry): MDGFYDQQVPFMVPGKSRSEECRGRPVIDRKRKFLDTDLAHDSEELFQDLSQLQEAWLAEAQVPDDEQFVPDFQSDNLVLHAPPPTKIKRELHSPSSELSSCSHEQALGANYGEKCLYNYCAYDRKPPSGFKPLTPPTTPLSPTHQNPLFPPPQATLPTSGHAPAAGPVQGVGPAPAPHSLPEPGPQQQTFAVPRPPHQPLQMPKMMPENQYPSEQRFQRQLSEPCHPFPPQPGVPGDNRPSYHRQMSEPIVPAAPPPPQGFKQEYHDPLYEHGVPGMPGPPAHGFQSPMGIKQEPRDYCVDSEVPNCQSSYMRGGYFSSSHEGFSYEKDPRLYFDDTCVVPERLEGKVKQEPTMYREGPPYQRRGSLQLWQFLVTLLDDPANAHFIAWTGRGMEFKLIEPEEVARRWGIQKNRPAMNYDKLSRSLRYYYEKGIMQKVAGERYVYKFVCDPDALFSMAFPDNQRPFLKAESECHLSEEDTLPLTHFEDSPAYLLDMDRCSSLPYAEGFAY
Outline: as §1

SPIC = target: T7, SPIC (Homo sapiens, UniProt Q8N5J4 1-248)
T7 sequence: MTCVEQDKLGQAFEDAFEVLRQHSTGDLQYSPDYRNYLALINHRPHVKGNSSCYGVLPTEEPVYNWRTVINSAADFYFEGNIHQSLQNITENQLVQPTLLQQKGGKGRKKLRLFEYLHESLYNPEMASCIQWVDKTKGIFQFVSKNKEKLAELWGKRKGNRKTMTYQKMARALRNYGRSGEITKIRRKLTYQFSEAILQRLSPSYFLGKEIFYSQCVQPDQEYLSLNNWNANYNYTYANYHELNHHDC
Outline: as §1

ELF4 = ELF4 (Homo sapiens, UniProt Q99607 1-663)
Sequence of ELF4 (Q99607 whole entry): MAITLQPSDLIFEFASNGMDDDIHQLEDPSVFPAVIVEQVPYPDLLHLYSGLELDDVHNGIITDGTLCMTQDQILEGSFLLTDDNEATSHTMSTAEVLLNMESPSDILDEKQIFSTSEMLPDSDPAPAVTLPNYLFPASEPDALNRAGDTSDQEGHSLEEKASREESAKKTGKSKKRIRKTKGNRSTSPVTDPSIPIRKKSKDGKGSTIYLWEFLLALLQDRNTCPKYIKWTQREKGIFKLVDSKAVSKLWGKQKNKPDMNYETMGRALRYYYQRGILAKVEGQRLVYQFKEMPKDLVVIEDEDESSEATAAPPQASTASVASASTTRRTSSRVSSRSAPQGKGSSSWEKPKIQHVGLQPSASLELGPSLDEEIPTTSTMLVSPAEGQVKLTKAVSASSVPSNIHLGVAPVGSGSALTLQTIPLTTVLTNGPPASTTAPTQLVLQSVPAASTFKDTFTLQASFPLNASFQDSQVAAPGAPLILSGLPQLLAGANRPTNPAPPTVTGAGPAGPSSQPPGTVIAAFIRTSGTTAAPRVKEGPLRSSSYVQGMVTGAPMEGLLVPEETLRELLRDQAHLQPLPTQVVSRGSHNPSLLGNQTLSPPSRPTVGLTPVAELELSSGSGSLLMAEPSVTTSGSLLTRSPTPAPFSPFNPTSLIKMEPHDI
Outline: as §1

ETV1 = ETV1 (Homo sapiens, UniProt P50549 1-477)
Sequence of ETV1 (P50549 whole entry): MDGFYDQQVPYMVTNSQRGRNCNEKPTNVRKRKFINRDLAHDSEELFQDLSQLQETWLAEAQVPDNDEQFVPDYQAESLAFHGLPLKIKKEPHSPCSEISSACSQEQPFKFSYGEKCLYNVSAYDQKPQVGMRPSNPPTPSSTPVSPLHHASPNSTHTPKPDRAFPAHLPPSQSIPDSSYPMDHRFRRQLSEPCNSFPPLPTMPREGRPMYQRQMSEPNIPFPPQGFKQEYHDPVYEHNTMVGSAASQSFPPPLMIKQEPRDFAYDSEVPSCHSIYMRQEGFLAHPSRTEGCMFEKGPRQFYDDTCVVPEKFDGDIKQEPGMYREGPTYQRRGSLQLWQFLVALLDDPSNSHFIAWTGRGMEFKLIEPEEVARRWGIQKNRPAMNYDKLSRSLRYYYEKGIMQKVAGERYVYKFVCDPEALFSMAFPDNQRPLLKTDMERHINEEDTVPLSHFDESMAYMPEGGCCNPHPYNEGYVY
Outline: as §1

ETV3L = target: T8, ETV3L (Homo sapiens, UniProt Q6ZN32 1-361)
T8 sequence: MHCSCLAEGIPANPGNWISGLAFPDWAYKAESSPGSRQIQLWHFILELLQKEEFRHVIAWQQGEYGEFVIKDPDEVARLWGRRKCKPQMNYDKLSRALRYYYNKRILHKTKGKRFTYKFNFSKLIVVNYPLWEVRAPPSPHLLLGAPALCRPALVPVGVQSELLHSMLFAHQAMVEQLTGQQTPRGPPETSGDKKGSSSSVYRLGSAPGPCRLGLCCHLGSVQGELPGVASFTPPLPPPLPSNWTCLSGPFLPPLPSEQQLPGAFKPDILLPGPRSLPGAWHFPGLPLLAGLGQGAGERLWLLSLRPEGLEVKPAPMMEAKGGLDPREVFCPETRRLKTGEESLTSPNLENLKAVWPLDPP
Outline: as §1

ETS2 = target: T9, ETS2 (Homo sapiens, UniProt P15036 1-469)
T9 sequence: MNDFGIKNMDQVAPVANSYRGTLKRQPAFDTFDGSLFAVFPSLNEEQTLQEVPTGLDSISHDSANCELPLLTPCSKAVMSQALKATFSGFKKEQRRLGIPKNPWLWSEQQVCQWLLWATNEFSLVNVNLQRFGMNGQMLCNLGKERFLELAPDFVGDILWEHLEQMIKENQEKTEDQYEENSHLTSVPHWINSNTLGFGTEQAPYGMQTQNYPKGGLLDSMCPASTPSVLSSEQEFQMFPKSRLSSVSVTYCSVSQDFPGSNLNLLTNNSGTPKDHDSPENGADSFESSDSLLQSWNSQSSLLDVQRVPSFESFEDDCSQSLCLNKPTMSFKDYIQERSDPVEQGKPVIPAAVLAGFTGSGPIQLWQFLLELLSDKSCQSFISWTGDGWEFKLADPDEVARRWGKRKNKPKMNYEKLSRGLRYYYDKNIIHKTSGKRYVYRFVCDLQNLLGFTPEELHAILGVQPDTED
Outline: as §1

SPDEF = target: T10, SPDEF (Homo sapiens, UniProt O95238 1-335)
T10 sequence: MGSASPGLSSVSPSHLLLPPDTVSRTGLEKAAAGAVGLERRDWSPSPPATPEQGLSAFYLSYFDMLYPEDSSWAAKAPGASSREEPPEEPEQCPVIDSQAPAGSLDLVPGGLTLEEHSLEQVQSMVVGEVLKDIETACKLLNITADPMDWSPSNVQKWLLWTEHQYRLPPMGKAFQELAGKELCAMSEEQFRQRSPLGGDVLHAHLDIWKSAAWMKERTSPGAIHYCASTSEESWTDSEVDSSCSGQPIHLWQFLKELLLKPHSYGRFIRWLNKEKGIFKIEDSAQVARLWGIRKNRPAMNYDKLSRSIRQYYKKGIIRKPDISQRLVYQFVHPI
Outline: as §1

ETV3 = target: T11, ETV3 (Homo sapiens, UniProt P41162-2 1-143)
T11 sequence: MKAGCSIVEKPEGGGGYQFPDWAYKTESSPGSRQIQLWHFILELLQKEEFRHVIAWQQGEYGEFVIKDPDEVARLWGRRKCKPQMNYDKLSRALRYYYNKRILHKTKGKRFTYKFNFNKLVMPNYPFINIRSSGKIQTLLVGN
Outline: as §1

GGGTTC
binding signal (FLI1): 1.06 fold enrichment (6-mer frequency, TF over GST control)
binding signal (ELK1): 1.02 fold enrichment (6-mer frequency, TF over GST control)
binding signal (GABPA): 1.01 fold enrichment (6-mer frequency, TF over GST control)
binding signal (ERG): 1.04 fold enrichment (6-mer frequency, TF over GST control)
binding signal (ELF1): 1.11 fold enrichment (6-mer frequency, TF over GST control)
binding signal (EHF): 1.02 fold enrichment (6-mer frequency, TF over GST control)
binding signal (SPI1): 1.11 fold enrichment (6-mer frequency, TF over GST control)
binding signal (SPIB): 1.09 fold enrichment (6-mer frequency, TF over GST control)
binding signal (FEV): 1.03 fold enrichment (6-mer frequency, TF over GST control)
binding signal (ETV5): 1.08 fold enrichment (6-mer frequency, TF over GST control)
binding signal (SPIC): 1.02 fold enrichment (6-mer frequency, TF over GST control)
binding signal (ELF4): 1.12 fold enrichment (6-mer frequency, TF over GST control)
binding signal (ETV1): 1.08 fold enrichment (6-mer frequency, TF over GST control)
binding signal (ETV3L): 1.09 fold enrichment (6-mer frequency, TF over GST control)
binding signal (ETS2): 1.07 fold enrichment (6-mer frequency, TF over GST control)
binding signal (SPDEF): 1.14 fold enrichment (6-mer frequency, TF over GST control)
binding signal (ETV3): 1.1 fold enrichment (6-mer frequency, TF over GST control)

Source: PMC7862700, “An all-to-all approach to the identification of sequence-specific readers for epigenetic DNA modifications on cytosine”
